{"source": "PubChem BioAssay", "note": "Values without a mark were called inactive. How the calls were made is not given here."}
{"molecular_target": "Pantothenate synthetase (Mycobacterium tuberculosis (strain ATCC 25618 / H37Rv)) (UniProt P9WIL5)", "sequence (P9WIL5 whole entry, looked up)": "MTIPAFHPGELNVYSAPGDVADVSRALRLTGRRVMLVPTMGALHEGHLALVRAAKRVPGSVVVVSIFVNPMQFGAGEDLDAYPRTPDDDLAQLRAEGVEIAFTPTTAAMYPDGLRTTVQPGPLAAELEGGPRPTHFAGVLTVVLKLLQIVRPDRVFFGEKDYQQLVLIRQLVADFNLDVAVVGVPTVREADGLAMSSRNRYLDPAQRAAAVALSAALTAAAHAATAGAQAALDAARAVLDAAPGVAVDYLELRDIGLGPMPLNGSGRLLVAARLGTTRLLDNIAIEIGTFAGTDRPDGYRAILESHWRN", "assay": "Coupled enzyme confirmation of inhibitors against recombinant Mtb PanC (AID 375);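 further: 0% = full reaction with vehicle and 100% = no enzyme background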", "conditions": "coupled enzyme assay; at 10 µM, active compounds read high", "units": {"inhibition": "%"}}
{"smiles": "Oc1cccc(C=NCc2ccccc2)c1O", "inhibition": 0}
{"smiles": "Cc1ccc(Cn2c(SCCN3CCCCC3)nc3c2c(=O)[nH]c(=O)n3C)cc1", "inhibition": 2}
{"smiles": "O=C(Nc1ccc(S(=O)(=O)NCCc2ccccc2)cc1)c1ccc(Br)o1", "inhibition": 3}
{"smiles": "Cn1c(=O)[nH]c(=O)c2c1nc(N1CCNCC1)n2Cc1cccc2ccccc12", "inhibition": 8}
{"smiles": "CCOC(=O)C1=C(C)N(C)C(C)=C(C(=O)OCC)C1c1cccnc1", "inhibition": 2}
{"smiles": "O=C(N1CCN(Cc2ccccc2)CC1)C12CC3CC(CC(C3)C1)C2", "inhibition": 0}
{"smiles": "CCOC(=O)CCCn1nc(C)n2c(cc3sccc32)c1=O", "inhibition": 5}
{"smiles": "c1ccc(-c2noc(-c3cccnc3)n2)nc1", "inhibition": 0}
{"smiles": "COc1cccc(NC(=O)N(CCCN2CCOCC2)C(C)c2cc3cccc(OC)c3o2)c1", "note": "(centres undefined)", "inhibition": 0}
{"smiles": "CCOC(=O)CC1=C(C(=O)OCC)C(c2ccc(C)o2)C(C#N)=C(N)O1", "note": "(centres undefined)", "inhibition": 0}
{"smiles": "COCCCNC(=O)c1ccc2c(c1)OCO2", "inhibition": 1}
{"smiles": "CCOC(=O)c1cnn(-c2ncnc3c2cnn3Cc2ccccc2)c1N", "inhibition": 5}
{"smiles": "COc1cc2c(=O)nc3n(c2cc1OC)C(c1ccccc1)N=C(N)N3", "note": "(centres undefined)", "inhibition": 0}
{"smiles": "CCOc1ccccc1-n1c(SCC(=O)NC2CCCC2)nnc1-c1ccoc1C", "inhibition": 1}
{"smiles": "CCOC(=O)c1sc(=NC(=O)c2ccc(OC)c(OC)c2)n(C)c1C", "inhibition": 2}
{"smiles": "Cc1sc2ncnc(OCC(=O)N3CCN(S(=O)(=O)c4ccc(Cl)cc4)CC3)c2c1C", "inhibition": 0}
{"smiles": "COC(=O)c1ccccc1NC(=O)c1cc(-c2ccc(OC)c(OC)c2)on1", "inhibition": 0}
{"smiles": "O=C(CC1CCS(=O)(=O)C1)Nc1ccc[nH]c1=O", "note": "(centres undefined)", "inhibition": 2}
{"smiles": "O=C1c2oc3ccccc3c(=O)c2C(c2cccnc2)N1Cc1ccco1", "note": "(centres undefined)", "inhibition": 0}
{"smiles": "Cc1ccc2c(c1)C1CCCC3C1N2CC(=O)N3Cc1ccccc1", "note": "(centres undefined)", "inhibition": 0}
{"smiles": "CCCCn1c(CN2CCN(c3cccc(Cl)c3)CC2)nc2c1c(=O)n(C)c(=O)n2C", "inhibition": 6}
{"smiles": "O=C(CSc1nnc(CNC(=O)c2cccs2)o1)NC1CCCC1", "inhibition": 0}
{"smiles": "Nc1nc(CN2CCOCC2)cs1", "inhibition": 1}
{"smiles": "S=c1nc(C2CC2)[nH]c2ccccc12", "inhibition": 0}
{"smiles": "CC(=O)N1C(=O)c2cccc3cccc(c23)C(=O)N1C(C)=O", "inhibition": 0}
{"smiles": "CCc1ccccc1NC(=O)c1ccoc1C", "inhibition": 0}
{"smiles": "O=c1cc(COn2nnc3ccc(C(F)(F)F)cc32)nc2sccn12", "inhibition": 0}
{"smiles": "COc1cccc(NS(=O)(=O)c2ccc3[nH]cc(C(=O)NC4CC4)c(=O)c3c2)c1", "inhibition": 2}
{"smiles": "COc1ccc2[nH]c(=O)c(CN(C(=O)c3cccnc3)c3ccccc3OC)cc2c1", "inhibition": 1}
{"smiles": "COc1ccccc1-n1nnnc1SCc1cc2c(cc1Br)OCO2", "inhibition": 0}
{"smiles": "CCOc1ccccc1OCC(=O)NCc1ccco1", "inhibition": 0}
{"smiles": "O=C(NCc1cccs1)C1CCCN(c2ncccn2)C1", "note": "(centres undefined)", "inhibition": 0}
{"smiles": "COc1ccc(C(C(=O)NC2CCCCC2)N2CCC3(CC2)OCCO3)cc1", "note": "(centres undefined)", "inhibition": 0}
{"smiles": "CN(C)S(=O)(=O)c1ccc(C(=O)N2CCCC2c2nc3ccccc3s2)cc1", "note": "(centres undefined)", "inhibition": 0}
{"smiles": "COc1ccccc1-c1nc(C(F)(F)F)c(OC)o1", "inhibition": 0}
{"smiles": "CCCSC1=C(C#N)C(c2ccccc2OCC)CC(=O)N1", "note": "(centres undefined)", "inhibition": 7}
{"smiles": "CCOC(=O)C1CCN(C(=O)c2ccc(OC)cc2OC)CC1", "inhibition": 2}
{"smiles": "CCOc1ccc(N(C)S(=O)(=O)c2ccc3[nH]cc(C(=O)NCC4CCCO4)c(=O)c3c2)cc1", "note": "(centres undefined)", "inhibition": 0}
{"smiles": "O=c1c2ccccc2nc(SCc2cn3ccsc3n2)n1-c1ccc(F)cc1", "inhibition": 0}
